Results taken from PubChem BioAssay (NCATS).
“And” between values parts separate entries of the source, which are not always exact repeats. Equal entries are not always repeated. Inconclusive results are not listed. The source made the active and inactive calls. Unless noted, calls come from the whole dose curve.

Columns and labels:
[1] = molecular target: Peroxisome proliferator-activated receptor delta (Homo sapiens) (UniProt Q03181); experiment: qHTS assay for small molecule agonists of peroxisome proliferator-activated receptor delta signaling (AID 588534);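 note: 0% = DMSO basal wells and 100% = positive control agonist at 10 µM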
In short: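 Fluorescence from CCF4 substrate cleavage by beta-lactamase reporter, read 2 hrs at RT, measured agonist activity. Compounds were tested with 18 hrs exposure at 37 C. Concentration-response data fitted to Hill equation.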

[2] = qHTS assay for small molecule antagonists of peroxisome proliferator-activated receptor delta signaling (AID 588535; active = well fitted inhibition curve with a large enough effect in the signal ratio, with a control signal flat, not every such curve was filed as active; the % refers to the signal ratio; note: potency is the fitted concentration of half-maximal effect;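 for max response: cells co-treated with a PPAR-delta agonist as stimulator during compound exposure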); conditions: HEK293T PPARd-UAS-bla, beta-lactamase FRET ratio, 18 h; 460 nm channel
In short: (§1)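 HEK293T PPAR-delta-UAS-bla cells, 4000/well, 2% charcoal/dextran FBS; 5 h 37 C; cpd titration; 18 h 37 C; CCF4 2 h RT; FI 460/530 nm; Hill fit → IC50, efficacy.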

[3] = molecular target: Peroxisome proliferator-activated receptor delta (Homo sapiens) (UniProt Q03181); experiment: as above
In short: as §1

[4] = molecular target: Peroxisome proliferator-activated receptor gamma (Homo sapiens) (UniProt P37231); experiment: qHTS assay for small molecule antagonists of peroxisome proliferator-activated receptor gamma signaling (AID 588537; active = well fitted inhibition curve with a large enough effect in the signal ratio, with a control signal flat, not every such curve was filed as active; the % refers to the signal ratio; note: potency is the fitted concentration of half-maximal effect)
In short: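 Antagonist mode, beta-lactamase reporter in HEK293; charcoal/dextran FBS 1%; 3000 cells/well, 37 C 6-6.5 h; cpd titration + rosiglitazone 50 nM final, 16 h 37 C; CCF4, 2 h RT; 460/530 nm; Hill fit → IC50, efficacy.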

[5] = molecular target: Vitamin D3 receptor (Homo sapiens) (UniProt P11473); experiment: qHTS assay for small molecule antagonists of vitamin D receptor signaling (AID 588541); note: potency is the fitted concentration of half-maximal effect
In short: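 Antagonist-mode beta-lactamase reporter assay: HEK293T VDR-UAS-bla cells were exposed to titrated compound alongside 1-alpha,25-dihydroxyvitamin D3 at 3 nM final for 16 h. Values were normalized to the 50 nM agonist control and DMSO basal, with IC50 and efficacy from Hill equation fits.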

[6] = molecular target: Vitamin D3 receptor (Homo sapiens) (UniProt P11473); experiment: qHTS assay for small molecule agonists of vitamin D receptor signaling (AID 588543);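 note: 0% = DMSO basal and 100% = reference agonist control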
In short: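 qHTS in agonist mode: compound titrations stimulate a VDR-driven β-lactamase reporter in HEK293T cells over 16 h at 37 °C. Response normalized to 50 nM 1α,25-dihydroxyvitamin D3 = 100%, DMSO = 0%; Hill fitting gives EC50 and maximal response.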

[7] = qHTS assay for small molecule antagonists of retinoid X receptor alpha signaling (AID 588546; active = well fitted inhibition curve with a large enough effect in the signal ratio, with a control signal flat, not every such curve was filed as active; the % refers to the signal ratio;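 note: cells stimulated with 9-cis-retinoic acid as agonist; % is set by controls: 0 for no effect and ±100 for the full control effect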); conditions: HEK293T RXRa-UAS-bla, beta-lactamase ratio, antagonist mode; measured here: W530 green channel, cytotoxicity proxy
In short: (§2)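 Beta-lactamase reporter inhibition, read as CCF4 fluorescence ratio (ex 405, em 460/530 nm) after 2 h at RT. HEK293T UAS-bla cells, 2500/well, were stimulated with 9-cis-RA at 500 or 100 nM final alongside test compound for 18 h at 37 C.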

[8] = molecular target: Retinoic acid receptor RXR-alpha (Homo sapiens) (UniProt P19793); experiment: as above; conditions: HEK293T RXRa-UAS-bla, beta-lactamase ratio, antagonist mode
In short: as §2

[9] = molecular target: Voltage-gated inwardly rectifying potassium channel KCNH2 (Homo sapiens) (UniProt Q12809); experiment: qHTS Assay for Small Molecule Inhibitors of the Human hERG Channel Activity (AID 588834; active = well fitted curve in the direction sought with a large enough effect; an effect the other way counts as inactive or inconclusive;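 note: lower thallium flux fluorescence means stronger hERG block; nearly all actives have a fitted effect of over 50% in size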; note: potency is the fitted concentration of half-maximal effect)
In short: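 Measured: FluxOR fluorescence after thallium stimulation in U2OS cells transduced with hERG by baculovirus. Compounds pre-incubated around 10 min; medium Opti-MEM with 2% FCS. AC50 from Hill equation.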

[10] = molecular target: Glutaminase kidney isoform, mitochondrial (Homo sapiens) (UniProt O94925); experiment: qHTS for Inhibitors of Glutaminase (GLS): LOPAC Validation (AID 624146; active = well fitted curve in the direction sought with a large enough effect; an effect the other way counts as inactive or inconclusive;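 note: glutamate product detected by oxidase and peroxidase coupled Amplex red fluorescence gain; series mostly up to about 46 µM; % is set by controls: 0 for no effect and ±100 for the full control effect; nearly all actives have a fitted effect of over 60% in size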)
In short: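 hKGA in 45 mM KH2PO4 (pH 8.2), 0.02% Tween-20 with compound, then 1mM L-Glutamine (stock as added) plus glutamate oxidase/HRP/Amplex red coupling mix. Fluorescence read initially and after 30 min at RT; signal change reflects glutamate formation.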

[11] = qHTS of Trypanosoma Brucei Inhibitors: LOPAC Validation (AID 624147; active = well fitted curve in the direction sought with a large enough effect; an effect the other way counts as inactive or inconclusive; note: 0% is about no effect)
In short: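 Activity of T. brucei pyruvate kinase was followed by Kinase-Glo Plus luminescence after the enzyme reacted 45 min at room temperature with 130 uM ADP (final) and substrate. Test compounds were added before ADP at multiple concentrations.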

[12] = molecular target: Thyroid hormone receptor beta (Homo sapiens) (UniProt P10828); experiment: qHTS assay for small molecule agonists of thyroid hormone receptor beta signaling (AID 588545);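 note: 0% = DMSO only and 100% = 10 nM T3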
In short: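 TR-UAS-bla GripTite HEK 293 cells (2500/well, medium with 2% charcoal/dextran FBS) were treated in agonist mode for 18 h at 37 C, titrated. Beta-lactamase was read by CCF4 ratio after 2 h; normalized to 10 nM T3 (100%) and DMSO, Hill-fitted for EC50 and efficacy.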

[13] = qHTS assay for small molecule agonists of retinoid X receptor alpha signaling (AID 588544); conditions: HEK293T RXRa-UAS-bla, beta-lactamase reporter, 18 h; 530 nm emission
[14] = molecular target: Retinoic acid receptor RXR-alpha (Homo sapiens) (UniProt P19793); experiment: as above
[15] = molecular target: Thyroid hormone receptor beta (Homo sapiens) (UniProt P10828); experiment: qHTS assay for small molecule antagonists of thyroid hormone receptor beta signaling (AID 588547; active = well fitted inhibition curve with a large enough effect in the signal ratio, with a control signal flat, not every such curve was filed as active; the % refers to the signal ratio;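 note: cells stimulated with 0.4 nM T3 agonist during compound exposure; series mostly up to about 77 µM; % is set by controls: 0 for no effect and ±100 for the full control effect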); conditions: TR-UAS-bla HEK293, beta-lactamase ratio, antagonist mode, 18 h
In short: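 Inhibition of T3-driven (0.4nM final) beta-lactamase reporter activity was measured over 0.59 nM to 92 uM compound after 18 h at 37 C. The cells were GripTite HEK293 TR-UAS-bla in charcoal/dextran-stripped serum, with CCF4 ratio read-out and IC50 from Hill fits.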

[16] = molecular target: Luciferin 4-monooxygenase (Photinus pyralis) (UniProt P08659); experiment: Biochemical firefly luciferase enzyme assay for NPC (AID 624030; active = well fitted curve in the direction sought with a large enough effect; an effect the other way counts as inactive or inconclusive; note: nearly all actives have a fitted effect of over 70% in size; note: potency is the fitted concentration of half-maximal effect)
In short: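 Direct inhibition of firefly luciferase enzyme (10 nM final, 50 mM Tris Acetate) assessed by luminescence within 5 minutes. Percent activity scaled between DMSO and PTC124 positive control, with concentration-effect curves classified by fit quality and response.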

[17] = molecular target: Peroxisome proliferator-activated receptor gamma (Homo sapiens) (UniProt P37231); experiment: qHTS assay for small molecule agonists of peroxisome proliferator-activated receptor gamma signaling (AID 588536; active = well fitted curve in the direction sought with a large enough effect in the signal ratio, with a control signal flat, not every such curve was filed as active; the % refers to the signal ratio;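 note: 0% = DMSO basal wells and 100% = rosiglitazone at 2 µM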)
In short: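 HEK293 UAS-bla reporter line, 1% charcoal/dextran FBS; titration, 16 h, 37 C; CCF4 loading 2 h RT; fluorescence 460/530 nm. Normalized to rosiglitazone 2 uM = 100%, DMSO = 0%.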

[18] = S16 Schwann cell viability assay (CellTiter-Glo assay) (AID 624031; active = well fitted curve in the direction sought with a large enough effect; an effect the other way counts as inactive or inconclusive; note: potency is the fitted concentration of half-maximal effect; nearly all actives have a fitted effect of over 70% in size)
In short: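 Counter-screen for cytotoxicity: parental S16 rat Schwann cells lacking the PMP22 reporters, treated 24 h with compound, viability from cellular ATP by CellTiter-Glo luminescence, normalized to DMSO (0%) and no-cell wells.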

[19] = S16 Schwann cell PMP22 intronic element firefly luciferase assay (AID 624032; active = well fitted curve in the direction sought with a large enough effect; an effect the other way counts as inactive or inconclusive; note: potency is the fitted concentration of half-maximal effect; nearly all actives have a fitted effect of over 30% in size)
In short: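 Luciferase reporter of PMP22 intronic-element expression in stably transfected S16 rat Schwann cells, read by ONE-Glo luminescence after 24 h compound exposure at 37 C. Activity scaled between DMSO (0%) and positive-control PTC124; concentration-effect curves quality-classified.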

[20] = S16 Schwann cell PMP22 intronic element beta-lactamase assay (AID 624044); note: potency is the fitted concentration of half-maximal effect; nearly all actives have a fitted effect of over 15% in size
In short: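 Rat S16 Schwann cells with beta-Lac driven by a PMP22 intronic element, compound-treated 24 h at 37 °C. LiveBLAzer FRET B/G read: 460 nm normalized to potassium clavulanate vs DMSO; 535 nm FRET as viability; concentration-effect curves classified.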

Chain of Vitamin D3 receptor (Homo sapiens) (P11473 whole entry, looked up): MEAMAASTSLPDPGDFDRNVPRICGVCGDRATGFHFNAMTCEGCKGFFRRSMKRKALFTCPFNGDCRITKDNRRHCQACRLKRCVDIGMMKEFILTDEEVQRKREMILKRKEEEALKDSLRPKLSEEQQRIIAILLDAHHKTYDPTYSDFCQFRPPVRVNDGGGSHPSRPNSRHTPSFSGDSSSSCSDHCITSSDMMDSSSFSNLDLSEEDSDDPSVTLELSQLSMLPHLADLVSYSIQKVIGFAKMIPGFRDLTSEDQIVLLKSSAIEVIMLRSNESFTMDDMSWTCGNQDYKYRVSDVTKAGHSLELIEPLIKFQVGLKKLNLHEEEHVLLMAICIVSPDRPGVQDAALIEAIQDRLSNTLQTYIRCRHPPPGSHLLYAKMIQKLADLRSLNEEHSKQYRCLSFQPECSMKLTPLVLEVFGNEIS
Chain of Peroxisome proliferator-activated receptor gamma (Homo sapiens) (P37231 whole entry, looked up): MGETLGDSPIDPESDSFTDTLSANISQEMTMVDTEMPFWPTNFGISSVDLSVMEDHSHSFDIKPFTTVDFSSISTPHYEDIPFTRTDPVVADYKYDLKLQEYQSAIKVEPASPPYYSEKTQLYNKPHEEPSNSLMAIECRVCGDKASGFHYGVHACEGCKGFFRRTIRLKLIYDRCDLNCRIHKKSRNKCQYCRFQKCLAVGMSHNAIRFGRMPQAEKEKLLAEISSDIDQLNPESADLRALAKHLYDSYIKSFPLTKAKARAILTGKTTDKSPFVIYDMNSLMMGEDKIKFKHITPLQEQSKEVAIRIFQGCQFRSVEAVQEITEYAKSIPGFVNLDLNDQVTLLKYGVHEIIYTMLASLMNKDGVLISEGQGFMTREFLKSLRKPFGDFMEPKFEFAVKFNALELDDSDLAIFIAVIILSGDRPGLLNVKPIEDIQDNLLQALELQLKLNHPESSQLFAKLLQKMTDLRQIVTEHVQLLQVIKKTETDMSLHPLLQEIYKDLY
Chain of Voltage-gated inwardly rectifying potassium channel KCNH2 (Homo sapiens) (Q12809 whole entry, looked up): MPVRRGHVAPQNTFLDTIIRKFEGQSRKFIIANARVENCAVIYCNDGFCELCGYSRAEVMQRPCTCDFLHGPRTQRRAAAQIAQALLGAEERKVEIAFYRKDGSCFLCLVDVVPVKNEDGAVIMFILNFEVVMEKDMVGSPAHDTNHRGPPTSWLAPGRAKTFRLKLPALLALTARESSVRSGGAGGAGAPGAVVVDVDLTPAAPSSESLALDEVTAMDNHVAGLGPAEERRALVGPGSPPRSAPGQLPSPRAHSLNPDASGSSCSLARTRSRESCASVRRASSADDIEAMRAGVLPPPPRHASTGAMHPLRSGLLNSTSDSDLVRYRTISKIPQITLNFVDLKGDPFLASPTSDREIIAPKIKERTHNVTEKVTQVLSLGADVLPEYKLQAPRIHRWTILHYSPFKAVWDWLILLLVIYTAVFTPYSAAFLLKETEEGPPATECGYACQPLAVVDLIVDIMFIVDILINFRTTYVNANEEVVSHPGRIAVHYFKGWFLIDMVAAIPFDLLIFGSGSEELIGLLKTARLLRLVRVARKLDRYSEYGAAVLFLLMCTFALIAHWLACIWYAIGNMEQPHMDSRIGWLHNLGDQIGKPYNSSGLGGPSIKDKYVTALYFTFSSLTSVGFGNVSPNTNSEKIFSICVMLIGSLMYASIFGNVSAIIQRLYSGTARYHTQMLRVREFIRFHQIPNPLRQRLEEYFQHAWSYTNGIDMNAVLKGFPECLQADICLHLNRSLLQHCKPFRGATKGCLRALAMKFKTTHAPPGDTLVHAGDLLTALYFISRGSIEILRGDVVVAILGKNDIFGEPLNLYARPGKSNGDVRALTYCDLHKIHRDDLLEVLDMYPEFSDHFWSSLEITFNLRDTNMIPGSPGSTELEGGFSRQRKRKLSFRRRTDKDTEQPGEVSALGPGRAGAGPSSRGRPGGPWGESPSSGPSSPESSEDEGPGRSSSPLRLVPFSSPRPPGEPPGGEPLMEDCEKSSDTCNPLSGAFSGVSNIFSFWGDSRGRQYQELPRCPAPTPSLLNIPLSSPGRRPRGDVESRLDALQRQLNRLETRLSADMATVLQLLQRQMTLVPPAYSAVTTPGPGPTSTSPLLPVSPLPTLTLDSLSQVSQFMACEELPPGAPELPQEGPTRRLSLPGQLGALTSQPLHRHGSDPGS
Chain of Thyroid hormone receptor beta (Homo sapiens) (P10828 whole entry, looked up): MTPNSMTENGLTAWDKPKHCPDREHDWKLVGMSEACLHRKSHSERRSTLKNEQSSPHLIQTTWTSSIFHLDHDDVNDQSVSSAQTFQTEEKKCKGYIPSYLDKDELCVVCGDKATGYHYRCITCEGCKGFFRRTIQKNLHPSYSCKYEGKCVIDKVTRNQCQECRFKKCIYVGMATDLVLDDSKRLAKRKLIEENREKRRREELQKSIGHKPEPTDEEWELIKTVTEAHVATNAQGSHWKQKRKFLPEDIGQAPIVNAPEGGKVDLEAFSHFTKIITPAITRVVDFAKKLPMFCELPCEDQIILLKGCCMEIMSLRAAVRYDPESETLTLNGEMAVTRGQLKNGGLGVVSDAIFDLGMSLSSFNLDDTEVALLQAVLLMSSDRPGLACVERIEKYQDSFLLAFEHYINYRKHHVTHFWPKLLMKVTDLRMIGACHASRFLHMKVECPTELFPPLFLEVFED
Chain of Peroxisome proliferator-activated receptor delta (Homo sapiens) (Q03181 whole entry, looked up): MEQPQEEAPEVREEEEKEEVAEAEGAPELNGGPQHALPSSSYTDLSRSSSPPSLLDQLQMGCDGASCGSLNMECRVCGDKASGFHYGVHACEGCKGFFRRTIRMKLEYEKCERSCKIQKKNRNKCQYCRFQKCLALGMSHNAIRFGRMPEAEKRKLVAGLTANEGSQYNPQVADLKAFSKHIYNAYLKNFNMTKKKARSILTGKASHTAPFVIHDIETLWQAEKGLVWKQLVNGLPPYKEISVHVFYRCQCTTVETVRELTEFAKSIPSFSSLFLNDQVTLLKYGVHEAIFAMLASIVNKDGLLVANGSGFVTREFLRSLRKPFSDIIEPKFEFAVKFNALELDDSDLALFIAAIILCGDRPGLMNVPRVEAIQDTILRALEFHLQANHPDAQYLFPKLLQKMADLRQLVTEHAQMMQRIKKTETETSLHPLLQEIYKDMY
Chain of Retinoic acid receptor RXR-alpha (Homo sapiens) (P19793 whole entry, looked up): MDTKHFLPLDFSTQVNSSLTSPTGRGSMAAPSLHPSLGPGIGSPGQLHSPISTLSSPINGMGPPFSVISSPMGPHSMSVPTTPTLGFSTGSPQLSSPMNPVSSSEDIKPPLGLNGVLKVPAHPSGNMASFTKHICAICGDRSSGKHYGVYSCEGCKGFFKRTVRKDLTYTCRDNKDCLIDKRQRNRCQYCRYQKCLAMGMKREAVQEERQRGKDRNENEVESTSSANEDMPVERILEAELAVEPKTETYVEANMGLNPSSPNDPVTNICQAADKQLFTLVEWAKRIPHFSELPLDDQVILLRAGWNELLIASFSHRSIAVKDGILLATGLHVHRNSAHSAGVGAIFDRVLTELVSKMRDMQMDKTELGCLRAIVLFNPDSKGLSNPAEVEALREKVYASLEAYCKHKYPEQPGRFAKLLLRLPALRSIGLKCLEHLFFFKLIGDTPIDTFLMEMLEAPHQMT
Chain of Luciferin 4-monooxygenase (Photinus pyralis) (P08659 whole entry, looked up): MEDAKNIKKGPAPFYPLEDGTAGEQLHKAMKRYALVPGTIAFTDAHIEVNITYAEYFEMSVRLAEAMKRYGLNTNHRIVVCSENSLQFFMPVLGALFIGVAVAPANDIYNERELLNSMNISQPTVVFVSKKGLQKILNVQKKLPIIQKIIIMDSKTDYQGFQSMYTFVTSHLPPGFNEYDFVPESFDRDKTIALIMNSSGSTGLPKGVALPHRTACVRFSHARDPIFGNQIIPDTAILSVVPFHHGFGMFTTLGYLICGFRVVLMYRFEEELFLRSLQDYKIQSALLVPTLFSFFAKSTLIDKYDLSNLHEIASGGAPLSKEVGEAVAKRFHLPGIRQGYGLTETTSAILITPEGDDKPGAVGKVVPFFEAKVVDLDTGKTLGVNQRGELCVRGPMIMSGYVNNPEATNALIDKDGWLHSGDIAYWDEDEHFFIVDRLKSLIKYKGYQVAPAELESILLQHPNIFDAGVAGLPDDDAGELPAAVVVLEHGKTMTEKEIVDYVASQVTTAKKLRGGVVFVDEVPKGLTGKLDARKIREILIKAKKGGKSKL
Chain of Glutaminase kidney isoform, mitochondrial (Homo sapiens) (O94925 whole entry, looked up, canonical isoform): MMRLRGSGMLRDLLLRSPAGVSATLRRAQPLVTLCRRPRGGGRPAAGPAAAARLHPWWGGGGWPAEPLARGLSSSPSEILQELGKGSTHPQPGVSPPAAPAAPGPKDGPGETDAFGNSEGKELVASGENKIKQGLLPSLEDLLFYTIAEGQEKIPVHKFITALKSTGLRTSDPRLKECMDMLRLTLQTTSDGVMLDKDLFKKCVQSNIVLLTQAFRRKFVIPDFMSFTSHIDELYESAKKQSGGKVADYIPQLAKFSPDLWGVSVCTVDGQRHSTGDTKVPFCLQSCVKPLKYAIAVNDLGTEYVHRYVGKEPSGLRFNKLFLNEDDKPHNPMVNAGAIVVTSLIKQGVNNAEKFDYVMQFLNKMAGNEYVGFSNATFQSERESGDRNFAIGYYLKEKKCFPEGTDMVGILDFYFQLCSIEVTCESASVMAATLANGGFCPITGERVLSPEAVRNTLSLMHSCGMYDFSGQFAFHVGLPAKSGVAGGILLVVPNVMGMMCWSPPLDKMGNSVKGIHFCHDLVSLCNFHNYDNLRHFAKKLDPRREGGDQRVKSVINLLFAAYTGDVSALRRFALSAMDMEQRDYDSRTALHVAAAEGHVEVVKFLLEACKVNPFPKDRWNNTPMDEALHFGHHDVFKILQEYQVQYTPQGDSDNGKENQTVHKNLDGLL

Clc1cnc(Oc2ccc(Oc3ncc(Cl)cc3Cl)cc2)c(Cl)c1
-4.82%: max response [7]
inactive: outcome [1] | Potency [3] | Potency [4] | Potency [5] | outcome [6] | max response [8] -16.8% | Potency [9] | Potency [10] | outcome [11]
17%: max response [2]

COc1nn(CSP(=S)(OC)OC)c(=O)s1
inactive: outcome [1] | Potency [5] | outcome [6] | outcome [12]

CC(C)(O)C(=O)Nc1ccc([N+](=O)[O-])c(C(F)(F)F)c1
15.1%: max response [7]
11.6%: max response [13]
inactive: outcome [6] | Potency [14] | outcome [12] | max response [8] -2.4% | activity change % (negative = inhibition) [15] 23.5% | Potency [9]

CO/C=C(/C(=O)OC)c1ccccc1Oc1cc(Oc2ccccc2C#N)ncn1
inactive: outcome [1] | Potency [5] | outcome [6] | outcome [12] | Potency [16]

CCCN(CCC)c1c([N+](=O)[O-])cc(S(N)(=O)=O)cc1[N+](=O)[O-]
-0.936%: max response [13]
inactive: outcome [1] | Potency [3] | outcome [6] | Potency [14] | max response [8] 2.44% | activity change % (negative = inhibition) [15] 0.13% | Potency [16]
53.5%: max response [2]
-18.5%: max response [7]

Nc1ccc(Sc2ccc(N)cc2)cc1
14.5% and 0.308%: max response [13]
1.56% and -5.13%: max response [7]
inactive: outcome [1] | outcome [17] | Potency [4] | Potency [5] | outcome [6] | Potency [14] | outcome [12] | max response [8] 1.16% and 6.78% | activity change % (negative = inhibition) [15] -2.35% and -11.2% | Potency [9]

O=C(O)c1cc(Oc2ccc(C(F)(F)F)cc2Cl)ccc1[N+](=O)[O-]
inactive: outcome [17] | Potency [14] | outcome [12] | max response [8] -9.38% | activity change % (negative = inhibition) [15] -21.5% | Potency [16]
-4.23%: max response [7]
11.8%: max response [13]

O=[N+]([O-])c1c2ccccc2cc2ccccc12
inactive: Potency [5] | outcome [6] | Potency [14] | outcome [12] | activity change % (negative = inhibition) [15] 0.364% | Potency [9] | Potency [16]
active: Potency [4] 31.6 µM
3.63%: max response [13]

Nc1ccc(Cl)cc1N
11.5% and -1.67%: max response [7]
active: Potency [9] 39.8 µM | Potency [16] 3.32 µM
inactive: outcome [17] | Potency [5] | outcome [6] | Potency [14] | outcome [12] | max response [8] -1.75% and 0.323% | activity change % (negative = inhibition) [15] -20.8%
13.9%: max response [13]

CC(=O)[O][Hg][c]1ccccc1
-98.8%: max response [2]
active: Potency [3] 2.82 µM | Potency [5] 1.58 µM and 2.51 µM | Potency [9] 14.1 µM and 25.1 µM | Potency [16] 2.56 µM | Potency [18] 0.907 µM | Potency [19] 1.14 µM | Potency [20] 14.1 µM
